From PubChem BioAssay
697 NFkB inh: inhibitors of the PMA/ionomycin-induced NF-kB reporter in 697 B cells; 697 B-cell NF-kB luciferase reporter, 16 h; inhibition, % at 4 µM; 330,000 tested, 0.33% active; in the data active = inhibition above about 35%
Gli-Sufu block: blocks Gli-Sufu signaling in a luciferase reporter | Sufu-KO-LIGHT fibroblasts, Gli luciferase reporter luminescence | inhibition, % at 5 µM | 340,000 tested, 0.74% active | AID 588413;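 active = inhibition above about 55%, limit read from the data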;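 note: 0% = DMSO-treated cells and 100% = wells with medium but no cells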
CSC inhib: cancer stem cell inhibition; cancer stem cell-like cells viability, luminescence; inhibition, % at 7.5 µM; 300,000 tested, 1.1% active; AID 2717; in the data active = inhibition above about 75%; inconclusive = no clear call, values can overlap the other calls; tested in HMLE shEcad cells
Mdm2-MdmX inh: inhibitors of human Mdm2/MdmX interaction | SaOS-2 split-luciferase Mdm2/MdmX complementation, luminescence | 330,000 tested, 3% active | O15151+Q00987 | inhibition, % at 8 µM | AID 485346;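 active = inhibition of at least 50% at 8 µM in the primary screen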
Jurkat NFkB inh: inhibitors of the PMA/ionomycin-induced NF-kB reporter in Jurkat cells; 330,000 tested, 0.53% active; PMA/ionomycin-induced NF-kB luciferase reporter, luminescence; inhibition, % at 4 µM; in the data active = inhibition above about 50%
aSyn UTR inh: 5' untranslated region of α-synuclein, MLPCN primary screen | AID 1813 | 300,000 tested, 0.82% active | inhibition, % (tested at 7.5 µM) | alpha-synuclein 5'UTR reporter, inhibitor activity; in the data active = inhibition above about 60%; inconclusive = no clear call, values can overlap the other calls;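 note: H4 neuroglioblastoma cells stably carrying SNCA 5'UTR luciferase fusion; 0% = DMSO wells and 100% = positive control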
697 NFkB conf: lowers PMA/ionomycin-induced NF-kB signal in 697 B cells; shares compounds with 697 NFkB inh; 697 B-cell NF-kB luciferase, 16 h; inhibition, % at 4 µM; 2,000 tested, 35% active; AID 449746; in the data active = inhibition mostly above about 28%, no sharp cut-off; inactive = mostly below about 22%
Mdm2 MdmX conf: human Mdm2/MdmX binding inhibition, confirmed; shares compounds with Mdm2-MdmX inh; luminescent assay; inhibition, % at 8 µM; 10,000 tested, 55% active; in the data active = inhibition above about 40%
FLuc counter: inhibits full-length luciferase, flagging false Mdm2/MdmX hits; shares compounds with Mdm2-MdmX inh; inhibition, % at 8 µM; 6,200 tested, 77% active; SaOS-2 full-length luciferase counterscreen, luminescence;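 active = mean inhibition at 8 µM reaching about 37%, which flags the compound as non-specific, limit read from the data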;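 note: p53-null SaOS-2 cells with luciferase driven by a doxycycline-inducible promoter; compound on cells about two nights before reading with doxycycline added after day one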
Numbers without * were called inactive; i = inactive; ? = inconclusive; . = not tested or not shown; + = active, no number. The list is not random: actives were taken first. Their share in the collection is about 4.5%.

SMILES | 697 NFkB inh | Gli-Sufu block | CSC inhib | Mdm2-MdmX inh | Jurkat NFkB inh | aSyn UTR inh | 697 NFkB conf | Mdm2 MdmX conf | FLuc counter
CC1(C)CC(=O)C2=C(C1)N1C(=C(C#N)C2c2ccc(Cl)cc2)N=C(N)c2ccccc21 (stereo not drawn) | -39 | 0 | 23 | 56* | -12 | -3 | . | 0 | .
O=C(Nc1ccc2ccccc2c1)C(c1ccccc1)C1CCCC1 (stereo not drawn) | -258 | 14 | 42 | 57* | -9 | 54 | -220 | 59* | 78*
COc1ccc(NC(=O)c2cc(CC(C)C)nc3ccccc23)cc1 | -287 | -15 | -2 | 91* | 38 | 52 | -345 | 90* | 52*
Cn1c(SCC(=O)Nc2cc(Cl)cc(Cl)c2)nnc1-c1ccc2nonc2c1 | 38* | -2 | -2 | 71* | 6 | 26 | 26 | 14 | .
CCN1CSC(=S)N(Cc2ccc(OC)cc2)C1 | 8 | 11 | 47 | 69* | -7 | -36 | . | 32 | .
COc1ccc(NC(=O)c2cc3n(n2)C(C(F)(F)F)CC(c2ccc4c(c2)OCO4)N3)cc1OC (stereo not drawn) | 12 | -4 | -5 | 39 | 4 | . | . | . | .
COc1ccc(CNC2CC(C)N(C)CC2C)cc1OC (stereo not drawn) | 18 | 5 | -10 | 14 | -16 | -6 | . | . | .
COC(=O)c1c(NC(=O)CN(C)CC(=O)Nc2ccc(C)cc2)sc2c1CCC(C)C2 (stereo not drawn) | 13 | -6 | . | 17 | 4 | . | . | . | .
COc1ccc(Br)cc1/C=N/NC(=O)c1cc(Br)ccc1O | 3 | . | . | 21 | 0 | 2 | . | . | .
C/C(N)=C(/C#N)C(=O)COC(=O)c1ccc(C#N)cc1 | 25 | 11 | 8 | 4 | -5 | -11 | . | . | .
Cc1cc(-c2ccc(C)c(S(=O)(=O)NCC3CCN(Cc4ccc(F)cc4)CC3)c2)on1 | -1 | 28 | . | 30 | 8 | -27 | . | . | .
O=c1c2ccccc2nc2n1CCCCC2 | 3 | 0 | 11 | 6 | -1 | -7 | . | . | .
CC(C)C[C@H](NC(=O)c1nc[nH]c1C(=O)N1CCN(C(=O)OC(C)(C)C)CC1)C(=O)OC(C)(C)C | i | 7 | 51 | 91* | -16 | -9 | i | 81* | 53*
Cc1cc(=O)[nH]c(N/N=C/c2c[nH]c3ccccc23)n1 | 36* | 4 | -16 | 34 | 4 | -21 | 7 | . | .
CC(C)(C)n1nnnc1C(c1cccs1)N(Cc1ccc(Cl)cc1)CC1CCCO1 (stereo not drawn) | -19 | -8 | 27 | 56* | 0 | -14 | . | 57* | 70*
Cc1ccnc(NC(=O)CCC(=O)N(CC(=O)NCc2ccc(F)cc2)c2ccc(F)cc2)c1 | 10 | -25 | -9 | 6 | -1 | 6 | . | . | .
Cc1cc(C)c2nc(NC(=O)c3ccco3)sc2c1 | -298 | -139 | 39 | -81 | -135 | 34 | -406 | . | .
CCN1C(=O)Nc2cccc3cccc1c23 | 37* | 26 | 4 | 84* | -5 | 3 | 36* | 62* | 57*
CC1CCC(NCCNC(=O)c2ccco2)CC1 (stereo not drawn) | 11 | -7 | -8 | 0 | 0 | -2 | . | . | .
O=C(Cn1c(=O)oc2cc(S(=O)(=O)N3CCCCC3)ccc21)N1CCCCC1 | 9 | 4 | -8 | 25 | -4 | 10 | . | . | .
COc1ccc(/C=C2/SC(=S)N(CCCC(=O)Nc3ccc(O)cc3)C2=O)cc1 | 71* | 57* | 32 | 88* | -16 | 68* | 79* | 90* | 56*
Cc1cc(C(=O)NC2CCCc3c2cnn3-c2cccc(C)c2C)no1 (stereo not drawn) | i | 34 | -2 | 93* | -53 | -118 | i | 94* | 24
CC(=O)c1ccc(S(=O)(=O)NC2CC(=O)N(c3ccc(Cl)cc3)C2)cc1 (stereo not drawn) | -16 | 5 | 0 | 4 | -6 | 0 | . | . | .
Cc1ccccc1-c1cc(C(=O)Nc2sc(C(=O)OC(C)C)c(C)c2C#N)c2ccccc2n1 | 37* | 25 | 111* | 72* | 16 | 27 | 43* | 95* | 24
CCn1c(=O)cc(SCC(=O)NCc2ccc(C)o2)c2ccccc21 | 12 | -5 | . | 60* | 25 | -6 | . | 37 | .
SMILES | 697 NFkB inh | Gli-Sufu block | CSC inhib | Mdm2-MdmX inh | Jurkat NFkB inh | aSyn UTR inh | 697 NFkB conf | Mdm2 MdmX conf | FLuc counter
Cc1ccc(-c2cnn3c(N4CCOCC4)cc(C)nc23)cc1 | -280 | 16 | 5 | 64* | -140 | 19 | -237 | 69* | +
Cc1cc(N2CCOCC2)n2ncc(-c3ccccc3)c2n1 | -318 | -9 | -5 | 39 | -149 | 54 | -485 | . | .
NC(=O)c1cc(S(=O)(=O)N2CCCC2)ccc1OCCOc1ccccc1 | -11 | 3 | 6 | -30 | -14 | . | . | . | .
CN1C(=O)C(CC#N)(C2(CC#N)C(=O)N(C)c3ccccc32)c2ccccc21 (stereo not drawn) | . | -4 | . | . | . | . | . | . | .
Cn1ncc2c(Nc3ccc(-c4ccccc4)cc3)ncnc21 | -436 | -51 | -10 | 76* | -110 | -45 | -450 | 48* | 73*
CC(OC(=O)CCC(=O)c1ccc(F)cc1)C(=O)NC1CCCCC1C (stereo not drawn) | -2 | -6 | -15 | 24 | 12 | 5 | . | . | .
Cc1cc(NC2CCCC2)n2ncc(-c3ccccc3)c2n1 | i | -26 | 29 | 84* | -112 | ? | i | 82* | 181*
Cc1ccnc(NC(=O)Nc2ccc3c(c2)N(C)C(=O)CS3)c1 | -338 | -100 | 17 | -99 | -77 | -97 | -227 | . | .
CCc1nn2c(=O)c(S(=O)(=O)Nc3ccc(Cl)cc3)c(C)nc2s1 | 6 | 5 | -9 | 16 | 4 | 10 | . | . | .
O=C(CNS(=O)(=O)c1cccc(Cl)c1)Nc1ccc(-c2nc3ccccc3s2)cc1 | -319 | -81 | 12 | -80 | -127 | -42 | -229 | . | .
COc1ccc(C)cc1NS(=O)(=O)c1ccc(NC(=O)CN(c2cc([N+](=O)[O-])ccc2C)S(C)(=O)=O)cc1 | 38* | 11 | 93* | 70* | -1 | 114* | -8 | 63* | 51*
CC1CCc2c(sc3nc(C(C)(C)C)nc(N4CCN(C(=O)CCl)CC4)c23)C1 (stereo not drawn) | 40* | 10 | 63 | 98* | 23 | 45 | 27* | 36 | 35
